Experimental data from PubChem BioAssay AID651598 (Sanford-Burnham Center for Chemical Genomics, 2012).
Values joined by “and” are separate entries in the source; they are usually repeats but may differ in a detail not shown here. Equal entries are not always repeated.

biological target: C-X-C chemokine receptor type 6 (Homo sapiens) (UniProt O00574); test: APJ beta-arrestin recruitment blockade alongside CXCR6 – cell-based, DiscoveRx, panel, CHO-K1, counter-screen for CXCR6 antagonist project, SAR follow-up (AID 651598); settings: CHO-K1 PathHunter beta-arrestin luminescence, antagonist mode; run 3, at 80 µM (top of the series)
Sequence (O00574 whole entry, looked up): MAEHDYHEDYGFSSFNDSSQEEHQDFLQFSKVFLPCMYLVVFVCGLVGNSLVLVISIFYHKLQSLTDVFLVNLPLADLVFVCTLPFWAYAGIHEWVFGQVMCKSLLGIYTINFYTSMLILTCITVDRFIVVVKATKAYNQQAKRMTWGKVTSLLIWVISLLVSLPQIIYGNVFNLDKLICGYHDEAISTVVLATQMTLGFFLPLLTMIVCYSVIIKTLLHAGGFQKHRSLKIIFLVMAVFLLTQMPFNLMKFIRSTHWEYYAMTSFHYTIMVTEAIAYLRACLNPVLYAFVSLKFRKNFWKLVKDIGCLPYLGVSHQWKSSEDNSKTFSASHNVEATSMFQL

**Q.** How did the inhibition turn out when `COc1cc(C(=O)NC2CC3CCC(C2)N3CC(=O)Nc2ccccc2)cc(OC)c1OC` (stereo not drawn) was run?
**A.** 56.5% and 4.53%

**Q.** How did the inhibition turn out when `COc1cc(C(=O)NC2CCN(CC(=O)Nc3ccccc3)CC2)cc(OC)c1OC` was run?
**A.** 6.56%

**Q.** For `COc1cc(C(=O)NC2CC3CCCC(C2)N3CC(=O)Nc2ccccc2)cc(OC)c1OC` (stereo not drawn), which inhibition is on record?
**A.** 91% and 42.4% and 18.6%
